BLM helicase inh: blocks DNA unwinding by human BLM helicase | P54132 | recombinant BLM DNA unwinding, fluorescence dequenching | Potency, µM (titrated, usually from 56.1 µM), inactives show top-dose activity change, negative = inhibition, most hits filed as inhibitors | hit rate 0.2% among 350,000;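 further: plate controls were vehicle for no effect and no enzyme for full effect; nearly all actives have a fitted effect of over 35% in size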
APE1 inh: blocks human APE1 abasic DNA cleavage | P27695 | recombinant APE1, TAMRA/BHQ-2 abasic DNA cleavage fluorescence | Potency, µM (series often up to 65.8 µM), for the others: at the highest dose activity change, negative = inhibition, usual class: inhibitors | hit rate 0.35% among 350,000;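 further: plate controls were vehicle for no effect and reference inhibitor for full effect; nearly all actives have a fitted effect of over 55% in size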
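Readout is kinetic fluorescence (ex 525, em 598 nm) from cleavage of 50 nM TAMRA/BHQ-2 THF abasic duplex by 0.75 nM APE1, compound added 15 min beforehand at RT.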
L3MBTL1 block: blocks human L3MBTL1; Potency, µM (top dose mostly 57.1 µM), for the others: top-dose activity, negative = inhibition, usual class: inhibitors; AlphaScreen L3MBTL1–H3K9me1 peptide binding; Q9Y468; hit rate 0.66% among 230,000; further: nearly all actives have a fitted effect of over 60% in size
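AlphaScreen proximity signal between nickel-chelate acceptor and streptavidin donor beads (final 10 ug/mL) reports binding of 50 nM L3MBTL1 to 75 nM biotin-H3 K9me1 peptide; complex incubated with compounds 30 min at room temperature; cefsulodin titration as control.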
KAT2A inh: blocks human GCN5L2 histone acetyltransferase | Q92830 | GCN5L2 HAT assay, ThioGlo1 CoA-SH fluorescence | Potency, µM (series often up to 58.9 µM), without a hit: at the top dose activity change, negative = inhibition, most hits filed as inhibitors | hit rate 0.21% among 390,000 | AID 504327
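Compounds, pin-transferred from DMSO stocks, meet 20nM GCN5L2 for 15 min before the reaction begins with H3(1-25) peptide (75uM) and acetyl-CoA (70uM). Thiol-reactive ThioGlo1 reports CoA release over 20 min at room temperature.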
RECQ1 helicase: blocks DNA unwinding by human RECQ1; Potency, µM (doses to about 57.3 µM), inactives show at the top dose activity, negative = inhibition, usual class: inhibitors; RECQ1 DNA unwinding, red fluorescence kinetic read; P46063; hit rate 0.54% among 240,000;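 further: plate controls were vehicle for no effect and no enzyme for full effect; nearly all actives have a fitted effect of over 30% in size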
Target sequence (P46063 whole entry, looked up): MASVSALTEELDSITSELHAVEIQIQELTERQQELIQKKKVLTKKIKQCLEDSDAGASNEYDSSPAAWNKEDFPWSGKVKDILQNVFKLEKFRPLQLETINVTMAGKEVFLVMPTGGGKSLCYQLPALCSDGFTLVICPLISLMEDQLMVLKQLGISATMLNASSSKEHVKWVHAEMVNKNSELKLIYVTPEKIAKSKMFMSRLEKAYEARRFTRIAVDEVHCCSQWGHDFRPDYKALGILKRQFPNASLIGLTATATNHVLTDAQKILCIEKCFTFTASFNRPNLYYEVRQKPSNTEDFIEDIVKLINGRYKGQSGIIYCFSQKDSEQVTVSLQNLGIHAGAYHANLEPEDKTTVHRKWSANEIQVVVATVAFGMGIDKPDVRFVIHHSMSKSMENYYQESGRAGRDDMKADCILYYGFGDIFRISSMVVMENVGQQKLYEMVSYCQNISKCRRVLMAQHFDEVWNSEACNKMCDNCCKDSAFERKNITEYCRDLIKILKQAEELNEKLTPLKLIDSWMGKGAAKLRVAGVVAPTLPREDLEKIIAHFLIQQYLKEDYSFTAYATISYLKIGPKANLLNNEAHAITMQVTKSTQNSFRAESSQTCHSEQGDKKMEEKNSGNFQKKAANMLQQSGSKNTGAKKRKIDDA
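50 nM RECQ1T1 preincubated 15 min with compound in Tris pH 8.0 buffer with MgCl2, DTT, Tween-20 and 2.5 ug/ml poly(dI-dC); started with 200 nM TAMRA/BHQ-2 forked duplex and 2 mM ATP. Unwinding read as fluorescence (525/598 nm), two reads 2 h apart.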
JMJD2E inh: inhibitors of human JMJD2E histone demethylase. hit rate 1.6% among 230,000. JMJD2E catalytic domain, FDH-coupled NADH fluorescence (FDH is formaldehyde dehydrogenase). AID 2147. Potency, µM (top dose mostly 57.1 µM), without a hit: at the highest dose activity change, negative = inhibition, actives largely listed as inhibitors. B2RXH2; active means well fitted inhibition curve with a large enough effect, not every such curve was filed as active; inconclusive means small, poorly fitted or top-dose-only effect, or another doubt; inactive means no such curve, though single readings can be large or run the other way;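 further: 0% = wells with enzyme and -100% = buffer wells without enzyme; nearly all actives have a fitted effect of over 50% in size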
* = called active by the depositor; i = inactive; ? = inconclusive; / = no result given; ! = not confirmed by another sample; [ ] = dose if it differs, or a comment. Many of the other results were omitted from the sample, so hits are more common in it than they were. Unless noted, the call rests on the fitted dose curve; in most records, active means well fitted curve in the direction sought with a large enough effect; inconclusive means small, poorly fitted or top-dose-only effect, or another doubt; inactive means no such curve, though single readings can be large; an effect the other way counts as inactive or inconclusive. Unless noted, on the % scale 0 is the no-effect control and ±100 the full control effect; potency means the concentration at half of the fitted maximal effect.

SMILES | BLM helicase inh | APE1 inh | L3MBTL1 block | KAT2A inh | RECQ1 helicase | JMJD2E inh
Cc1nc(C)c(C(=O)N/N=C/c2c[nH]c3ccccc23)s1 | -1% | 1% | / | -8% | i | ?
CC(C)CCC(CCN1CCOCC1)c1ccc2c(c1)OCO2 (centres undefined) | -13% | -2% | -1% | 1% | -8% | ?
Nc1ccccc1NC1CCCCC1 | -11% | -2% | / | -4% | -5% | 14µM*
CCc1nc(SCC(=O)Nc2ccc(F)cc2)c2c(=O)n(C)c(=O)n(C)c2n1 | -1% | -11% | / | -4% | / | /
Cc1noc(C)c1C(=O)N1CCC2(CC1)CN(c1ncccn1)C2 | 3% | -1% | / | -9% | -7% | /
O=c1cc2oc3cc(O)c(O)cc3c(-c3ccccc3O)c-2cc1O | 6.3µM* | 0.89µM* | 0.79µM* | ? | 3.5µM* | 14µM*
CC(C)[C@H]1c2ccc(F)cc2CC[C@@]1(CCN(C)CCCc1nc2ccccc2[nH]1)OC(=O)C1CC1 | -3% | -6% | / | -6% | i | /
Oc1c(CN2CCc3ccccc3C2)cc(Cl)c2cccnc12 | -1% | 9% | / | -9% | 5% | 22µM*
CCc1cc2c3c(c(=O)oc2cc1OCC(=O)OC)CCCC3 | -5% | -1% | 4% | -10% | / | /
CCOC(=O)CCCCC(=O)c1[nH]c(=O)[nH]c1CSc1nc2ccccc2[nH]1 | -9% | ? | 13µM* | -4% | i | ?
CN(C)c1ccc(NC(=O)CSc2nnc(-c3ccco3)c(-c3ccco3)n2)cc1 | -8% | -18% | / | -9% | / | /
COc1ccc(-n2sc3ccc(F)cc3c2=O)cc1 | / | 23% | -1% | 2.8µM* | / | /
CN1CCCN=C1/C=C\c1cccs1 | 2%[21.4 µM] | 0%[21 µM] | / | 11µM* | -6%[25.9 µM] | -4%[25.5 µM]
CC(C)C[C@H](NC(=O)[C@H](CO)NC(=O)CNC(=O)[C@H](CCCCN)NC(=O)[C@H](CCCN=C(N)N)NC(=O)[C@H](C)NC(=O)[C@H](Cc1ccccc1)NC(=O)[C@@H](N)CCCN=C(N)N)C(=O)N[C@@H](CCCN=C(N)N)C(=O)N[C@@H](CCC(N)=O)C(=O)N[C@@H](CCCCN)C(=O)N[C@@H](CC(N)=O)C(=O)N[C@H](C(=O)O)C(C)C | 27% | 2% | / | 3% | -5% | /
COc1cccc(NS(=O)(=O)c2ccc3c(c2)C2C=CCC2C(c2ccc(C(=O)O)cc2)N3)c1 (centres undefined) | -22% | -5% | 10µM* | ? | -9% | ?
CCOc1cc(/C=C(\C#N)C(=O)Nc2cccc(C(=O)O)c2)cc(Br)c1OC(=O)c1ccc(OC)cc1 | -24% | -3% | / | 25µM* | / | /
CC(=O)OCC(=O)Nc1ccccc1C | -1% | -2% | / | 1% | -6% | 1%
COc1ccc(CCNCC(=O)Nc2ccc(C)c(S(=O)(=O)N(C)C)c2)cc1 | -1% | 10% | 1% | -6% | i | 28µM*
NNc1ccc(Cc2ccc(Cl)cc2Cl)nn1 | -4% | -7% | 13µM* | -8% | -2% | ?
COCc1cc(C)nc(OCC(=O)N/N=C/c2ccccc2O)c1C#N | -1% | 2% | -24% | -9% | i | 25µM*
COc1ccc2c(c1)OC/C(=C\c1ccc(OC)c(O)c1)C2=O | -12% | ? | / | -28% | -1% | 20µM*
CCc1ccc(S(=O)(=O)/N=C2\C=CC(=O)c3ccccc32)cc1 | -27% | 15% | / | -6% | -30% | -22%
Nc1nonc1C(=O)N/N=C/c1cc(Br)ccc1O | -6% | -1% | 1.4µM* | -17% | 14% | 3.5µM*
O=c1c2ccc(Cl)cc2nc(-c2cccc(C(F)(F)F)c2)n1O | -4% | 14% | -1% | -17% | -12% | 32µM*

High-throughput results deposited in PubChem BioAssay by National Center for Advancing Translational Sciences (NCATS).
